Only some compounds are listed: those with a hit (about 3.5% of all), similar ones and a draw of the others.
Anthrax LF prot – Bacillus anthracis LF protease inhibitors, primary screen, biochemical, multiplex microsphere, MLPCN library | Lethal factor (Bacillus anthracis), P15917 | multiplex microsphere protease cleavage assay | inhibition, % at 10 µM | 360,000 tested, 0.12% active | AID 588501, 2011
BoNT F protease – BoNT/F light chain protease inhibitors, primary screen, biochemical, flow cytometry, MLPCN library. inhibition, % at 10 µM. 360,000 tested, 0.22% active. Multiplex microsphere protease cleavage assay; in the data active = inhibition above about 35%, passing the limit was not always enough; inconclusive = no clear call, values can overlap the other calls
BoNT A protease – BoNT/A light chain protease inhibitors, primary screen, biochemical, flow cytometry, MLPCN library; Botulinum neurotoxin type A light chain protease (Clostridium botulinum A str. ATCC 3502); multiplex microsphere protease substrate cleavage; inhibition, % at 10 µM; 360,000 tested, 0.17% active
Bead autofluor – compound fluorescence in toxin protease inhibitor counterscreen; AID 624483; 360,000 tested, 3.1% active; compound autofluorescence counterscreen, microsphere flow cytometry; active compounds read high; fluorescence intensity (no concentration beside the values); in the data active = fluorescence intensity above about 16000; inconclusive = no clear call, values can overlap the other calls
Large screens that a line does not name were inactive; ! = not confirmed by another sample. Cut-off read from the data, not from the text of the source, unless noted: active = inhibition above about 30%; inconclusive = no clear call, values can overlap the other calls; inactive = below that.

O=[n+]1c2c(n([O-])c3ccccc31)CCCC2	Bead autofluor 16483
OC(C#CCN1CCCCC1)c1ccccc1 (configuration not stated)	none
CC1COc2ccccc2N1S(=O)(=O)c1cc(Cl)ccc1Cl (configuration not stated)	none
O=C(C1Cc2ccccc2CN1S(=O)(=O)c1cccs1)N1CCCCC1 (configuration not stated)	Bead autofluor 25075
Cc1cc(SCC(=O)c2cccs2)nc2c(C)cccc12	Bead autofluor 16902
CCNc1nc(CC)nc2c1oc1ccccc12	Bead autofluor 21864
Cc1ccc(CN2CCN(C(=O)C3CCC3)CC2)cc1	Bead autofluor 22954
O=C(O)C1C2C=CC(C2)C1C(=O)Nc1cccc(F)c1 (configuration not stated)	Bead autofluor 22384
N/C(CN1CCCC1=O)=N\O	Bead autofluor 24371
CSc1nc(-c2ccccc2)ccc1C(N)=O	BoNT A protease inconclusive, Bead autofluor 21978
CC1(C)Cc2ccccc2-c2nnc(-c3ccccc3)n21	Bead autofluor 22143
CCCn1c(SCC(=O)Nc2nc3ccccc3s2)nc2c1c(=O)n(C)c(=O)n2C	none
Cc1ccnc(N2CCC(C(=O)NNC(=O)c3ccncc3)CC2)n1	none
CCOC(=O)CSc1nc2sc3c(c2c(=O)n1-c1ccccc1)CCN(C(C)C)C3	BoNT A protease 56
Nc1ccn([C@@H]2O[C@H](C(=O)N3CCSC3)[C@@H](O)[C@H]2O)c(=O)n1	none
COc1ccc(C(=O)Nc2ccccc2C(=O)NC(C(=O)NCc2ccco2)C(C)C)cc1 (configuration not stated)	none
COc1ccc(CCNc2ccncn2)cc1OC	Bead autofluor 23028
Cc1ccc(S(=O)(=O)NCCCNC(=O)c2ccccc2)cc1	Bead autofluor 23361
Cc1ccc2c(c1)CCCN2C(=O)c1cc(C)c(C)s1	none
CCOC(=O)C1CCCN(c2nnnn2-c2ccccc2)C1 (configuration not stated)	none
O=C(NCc1cccnc1)c1sc2cc(Cl)ccc2c1Cl	none
COc1ccc2c(c1)C1=NN(/C(C)=C/C(C)=O)C(c3ccc(F)cc3)C1CC2 (configuration not stated)	none
Cc1nc2n(n1)CC(O)CS2 (configuration not stated)	Bead autofluor 23205
O=C(Nc1ccc(Oc2ccccc2)cc1)c1csc([C@@H]2C[C@H](O)[C@@H](CO)O2)n1	none
CCOC(=O)CNC(=O)Cn1cnc2c(nnn2-c2ccc(C)cc2)c1=O	Bead autofluor 18628
CCCCNS(=O)(=O)c1ccc(NC(=O)c2c(-c3ccccc3Cl)noc2C)cc1	Bead autofluor 19198
COc1ccc(-c2nnc(SCC(=O)/C(C#N)=C(\C)N)o2)cc1	BoNT A protease inconclusive, Bead autofluor 24309
CC(C)Oc1ccc(C(=O)O)c(C(=O)O)c1	BoNT A protease inconclusive, Bead autofluor 25281
CCCc1cc(C(=O)NNC(=S)NCC)c2ccccc2n1	none
O=C(OCCN1C(=O)c2ccccc2C1=O)C1CCN(S(=O)(=O)c2cccs2)CC1	BoNT A protease inconclusive, Bead autofluor 22995
Cc1ccc(NC(=O)COc2ccc(Br)cn2)cc1	none
COc1cc(/C=C2/SC(=S)N(CC(=O)NC(C)(C)C)C2=O)cc(OC)c1OC	BoNT A protease 31
C=CCOC(=O)C1=C(C)NC(=S)NC1/C=C/c1ccccc1 (configuration not stated)	Bead autofluor 18190
O=C(c1cccc(S(=O)(=O)N2CCOCC2)c1)N1CCN(c2ccc(F)cc2)CC1	Bead autofluor 21227
Cc1nnc(SCC(=O)N2CC(=O)Nc3ccccc32)n1Cc1ccccc1	none
CN(C)CCCn1c(-c2ccccc2)nc(=S)c2c1CCCC2	BoNT A protease inconclusive, Bead autofluor 19594
CCOC(=O)[C@]12CCC=C1N(Cc1ccco1)C(=O)[C@H](CC(=O)NCc1cccs1)C2	none
CCN(CC)c1ccc(C2=NNC(=O)CC2C)cc1[N+](=O)[O-] (configuration not stated)	none
CCOCCCNC(=O)c1ccc(N(C)S(=O)(=O)c2ccc(OC)cc2)cc1	none
O=C(Nc1cc(Cl)ccc1-n1cncn1)c1ccc([N+](=O)[O-])s1	none
O=C(c1ccco1)N1CCN(C(=S)Nc2ccccc2C(F)(F)F)CC1	none
COc1ccc(N(CC(=O)N/N=C(\C)c2ccccc2)S(=O)(=O)c2ccccc2)cc1	none
OC(COCc1ccccc1)CN1CCN(c2ccccc2F)CC1 (configuration not stated)	Bead autofluor 22811
Cc1ccc(N(CCCCN2C(=O)c3ccccc3C2=O)C(=O)c2cccc([N+](=O)[O-])c2)cc1	Bead autofluor 16296
Cc1ccc(C(=O)Nc2cc(=O)n(C)c(=O)n2C)o1	BoNT A protease inconclusive, Bead autofluor 22513
COc1ccc2c(c1)C1=NN(/C(C)=C\C(C)=O)C(c3ccccc3)C1CC2 (configuration not stated)	Bead autofluor 21972
COc1ccc(-c2nnc3ccc(SC)nn23)cc1	Bead autofluor 17068
O=C(Nc1c(-c2ccccc2)nc2ccccn12)c1cccc(F)c1	BoNT F protease 35.8
CCOC(=O)c1ccc(NC(=O)COc2ccc(S(=O)(=O)NC(C)CC)cc2)cc1 (configuration not stated)	none
Cc1ccc(Cn2cccc(-c3nc4ccccc4s3)c2=O)cc1	none
O=C(NCc1ccccc1)C(c1cccs1)N(C(=O)c1csnn1)C1CC1 (configuration not stated)	Bead autofluor 21285
Cc1ccc(NC(=S)NNC(=O)CCn2cc(C)cn2)cc1	Bead autofluor 20267
CCOC(=O)c1nn(-c2ccc(C)c(C)c2)cc1O	Bead autofluor 23047
C=CCn1c(Sc2nc(C)cs2)nc2c1c(=O)[nH]c(=O)n2C	Bead autofluor 23702
CCNC(=O)C1(C)CCN(C(=O)c2cccc(OC(C)=O)c2C)C1 (configuration not stated)	none
COc1ccccc1N1CCN(CC(=O)Nc2ccc(Cl)c(C(F)(F)F)c2)CC1	Bead autofluor 16616
N#Cc1ccc(C(=O)Nc2ccc(N3CCN(C(=O)c4ccco4)CC3)cc2)c(F)c1	Bead autofluor 24354
CCN(CC)S(=O)(=O)c1ccc(S(=O)(=O)N(CC(=O)Nc2ccccc2)Cc2ccco2)cc1	Bead autofluor 22492
CN(/N=C/c1ccncc1)c1cnn(-c2ccc(F)c(Cl)c2)c(=O)c1Cl	Bead autofluor 20433
CCOC(=O)C1=C(C)Nc2ccccc2N=C1NC(=O)C1CCN(C(=O)c2ccccc2C)CC1	none
CCc1nc2c(OCc3ccc(F)cc3)cccn2c1N(C)C(=O)C(C)C	none
CCCCn1cnc2cc(NCc3ccncc3)ccc21	Bead autofluor 19414
Cc1cccc(NC(=O)c2c(O)c3ccccc3[nH]c2=O)c1	none
O=C(COC(=O)c1ccccc1NS(=O)(=O)c1cccs1)NC1CCCCC1	BoNT F protease 45
CCOC(=O)c1ccc2c(c1)N(Cc1ccccc1C)C(=O)c1ccccc1S2=O (configuration not stated)	Bead autofluor 22107
O=C(Nc1ccc(Cl)cc1)OCc1cn(-c2ccccc2)nn1	none
CCOC(=O)c1[nH]c(=O)[nH]c1CSc1nc(C)cc(C)n1	none
O=C(NCc1ccccc1)C(c1ccccc1)N(C(=O)c1csnn1)C1CC1 (configuration not stated)	none
CN(C)c1ncc(S(=O)(=O)c2ccccc2)c(-c2ccc(Cl)cc2Cl)n1	BoNT A protease inconclusive, Bead autofluor 22616

High-throughput results deposited in PubChem by NMMLSC.
